Test results taken from PubChem BioAssay (NCATS).
Results filed as inconclusive are left out. Where a call stands in place of a potency, no number is given. Activity calls are given as the source filed them. The call rests on the fitted dose curve; in most records, active means well fitted inhibition curve with a large enough effect in the repeat runs; inconclusive means weak or mixed curves; inactive means flat fitted curve, though single readings scatter.

The compounds below were run against Cytochrome P450 2D6 (Homo sapiens) (UniProt P10635) (assay: Cytochrome P450 family 2 subfamily D member 6 (CYP2D6) small molecule antagonists: luciferase biochemical (cell-free) qHTS assay (AID 1645840; further: nearly all actives have a fitted effect of over 55% in size)). Conditions: P450-Glo CYP2D6 enzyme, luciferin luminescence, 1 h; series mostly up to 57.4 µM.
In short: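 P450-Glo CYP2D6 system: proluciferin substrate converted by enzyme to luciferin, read by luminescence proportional to activity. Enzyme-substrate mix with compound 10 min at room temperature, then NADPH regeneration 1 h before detection reagent.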
Potency means the concentration at half of the fitted maximal effect.

Chain of Cytochrome P450 2D6 (Homo sapiens) (P10635 whole entry, looked up): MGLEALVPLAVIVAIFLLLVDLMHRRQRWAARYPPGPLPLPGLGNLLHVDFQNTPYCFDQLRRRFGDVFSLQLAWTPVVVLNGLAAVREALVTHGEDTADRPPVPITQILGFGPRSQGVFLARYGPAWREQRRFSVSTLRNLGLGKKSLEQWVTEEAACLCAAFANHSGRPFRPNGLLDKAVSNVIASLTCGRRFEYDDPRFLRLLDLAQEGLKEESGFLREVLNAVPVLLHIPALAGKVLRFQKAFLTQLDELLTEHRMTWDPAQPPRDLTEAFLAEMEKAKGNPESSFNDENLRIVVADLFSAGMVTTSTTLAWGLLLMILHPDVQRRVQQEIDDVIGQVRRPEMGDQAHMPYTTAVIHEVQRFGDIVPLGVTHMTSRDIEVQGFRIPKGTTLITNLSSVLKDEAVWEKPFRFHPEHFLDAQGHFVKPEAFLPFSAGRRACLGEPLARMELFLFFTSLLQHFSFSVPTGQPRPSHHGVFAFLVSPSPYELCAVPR

Row | Compound | Potency
1 | OC1(c2ccc(Cl)c(C(F)(F)F)c2)CCN(CCCC(c2ccc(F)cc2)c2ccc(F)cc2)CC1 | 1.23 µM (active)
2 | CCCC(=O)O[C@]1(C(=O)CC)CC[C@H]2[C@@H]3CCC4=CC(=O)CC[C@]4(C)[C@H]3[C@@H](O)C[C@@]21C | 12.3 µM (active)
3 | CC(=O)OCC(=O)[C@@]1(O)[C@H](OC(C)=O)C[C@H]2[C@@H]3CCC4=CC(=O)C=C[C@]4(C)[C@@]3(F)[C@@H](O)C[C@@]21C | inactive
4 | NS(=O)(=O)c1cc(C(=O)NN2C[C@H]3[C@H]4CCC(C4)[C@H]3C2)ccc1Cl | inactive
5 | CO/N=C(/C(=O)N[C@@H]1C(=O)N2C(C(=O)O)=C(Cn3nnc(C)n3)CS[C@H]12)c1csc(N)n1 | inactive
6 | O=C1NC(c2ccccc2)(c2ccccc2)C(=O)N1COP(=O)(O)O | inactive
7 | Cn1c(=O)c2c(ncn2CC(=O)O)n(C)c1=O | inactive
8 | NS(=O)(=O)c1cc2c(cc1Cl)CN(C1CCCCC1)C2=O | inactive
9 | CC(=O)Nc1ccc(S(=O)(=O)Nc2cc(C)on2)cc1 | inactive
10 | O=C(Oc1ccccc1)c1ccccc1O | inactive
11 | Cc1ncc(CO)c(CO)c1O | inactive
12 | Cc1sccc1Br | inactive
13 | COc1ccc2c(c1)CCCC2=O | inactive
14 | O=C(CCCCC(=O)Nc1c(I)cc(I)c(C(=O)O)c1I)Nc1c(I)cc(I)c(C(=O)O)c1I | inactive
15 | C[N+](C)(CCOc1ccccc1)Cc1cccs1 | 0.123 µM (active)
16 | O=C(CO)[C@@H](O)[C@H](O)[C@@H](O)CO | inactive
17 | OC1(c2ccccc2)CCNCC1 | 27.5 µM (active)
